# Results taken from PubChem BioAssay (EPA / NIEHS).
# Results filed as inconclusive are left out. Calls of active or inactive are those of the source. The calls were made as follows: active = hit-call score of the fitted dose curve at least 0.9, where 1 is the maximum; inconclusive = response in the unintended direction; inactive = score below 0.9.
# Experiment: CCTE_Mundy_HCI_iCellGluta_NOG_NeuriteCount: CCTE's Neurite Outgrowth Assay in iCellGluta cells for Neurite Count, Mundy Lab (AID 2284342);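 also: chemical exposure about 48 hours starting 2 hours after plating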
# Method: CCTE_Mundy_HCI_iCellGluta_NOG is a multiplexed, cell-based-readout assay that uses iCell GlutaNeurons from FUJIFILM Cellular Dynamics, Inc. (FCDI), human glutamatergic enriched neurons derived from induced pluripotent stem (iPS) cells, with measurements taken at 50.33 hours after chemical dosing in a microplate: 96-well plate.CCTE_Mundy_HCI_iCellGluta_NOG_NeuriteCount is one of four components of the CCTE_Mundy_HCI_iCellGluta_NOG assay. It measures neurite outgrowth related to number of neurites using High Content Imaging of fluorescently labelled markers.Data from the assay component CCTE_Mundy_HCI_iCellGluta_NOG_NeuriteCount was analyzed at the endpoint CCTE_Mundy_HCI_iCellGluta_NOG_NeuriteCount in the positive analysis fitting direction relative to DMSO as the negative control and baseline of activity. Using a type of morphology reporter, loss-of-signal activity can be used to understand developmental effects.
# Exposure starts 2 hours post-plating by adding 10 ul of the working solution to 90 ul of media in the wells for a 1/10 dilution. Forty-eight hours after chemical treatment cells are fixed by direct addition of 100 ul of warm (37C) Dulbecco's phosphate buffered saline (DPBS) fixative solution containing 8% paraformaldehyde, 8% sucrose, and 0.1% of 3 mg/ml Hoechst 33342 into each well. Primary antibodies are prepared by dilution in Immunocytochemical Staining Buffer (ISB), 10X Dulbecco's PBS, 0.1% Saponin, 5% Bovine Serum Albumin, 0.5% NaN3 (Sodium Azide) and betaIII-tubulin (rabbit anti-betaIII-tubulin, 1:800) followed by Alexa Fluor-488 secondary (1:500) to label neuronal cell bodies and neurites. A Cellomics ArrayScan VTi HCS Reader is used for automated image acquisition and analysis of neurite outgrowth.
Compound,AC50,outcome
CO/C=C(/C(=O)OC)c1ccccc1Oc1cc(Oc2ccccc2C#N)ncn1,21.5 µM (active),–
C=CC1(C)OC(=O)N(c2cc(Cl)cc(Cl)c2)C1=O (stereo unspecified),–,inactive
COC(=O)N(OC)c1ccccc1COc1ccn(-c2ccc(Cl)cc2)n1,3.35 µM (active),–
N#Cc1nn(-c2c(Cl)cc(C(F)(F)F)cc2Cl)c(N)c1S(=O)C(F)(F)F (stereo unspecified),–,inactive
CC(C)(C)c1ccc(CSc2cnn(C(C)(C)C)c(=O)c2Cl)cc1,0.374 µM (active),–
CN(C)C(=S)SSC(=S)N(C)C,0.0447 µM (active),–
Cc1ccc(-c2c(Cl)nc(C#N)n2S(=O)(=O)N(C)C)cc1,50 µM (active),–
CCCCNC(=O)n1c(NC(=O)OC)nc2ccccc21,–,inactive
CCCCOC(=O)c1ccccc1C(=O)OCCCC,–,inactive
C=CCC1=C(C)[C@@H](OC(=O)[C@@H]2[C@@H](C=C(C)C)C2(C)C)CC1=O,–,inactive
CCOc1cc(Oc2ccc(C(F)(F)F)cc2Cl)ccc1[N+](=O)[O-],66.4 µM (active),–
COP(N)(=O)SC (stereo unspecified),–,inactive
CCCCC(CC)COC(=O)c1ccccc1C(=O)OCC(CC)CCCC (stereo unspecified),30.4 µM (active),–
COP(=S)(OC)Oc1nc(Cl)c(Cl)cc1Cl,27.8 µM (active),–
C=CCC1=C(C)C(OC(=O)C2C(C=C(C)C)C2(C)C)CC1=O (stereo unspecified),–,inactive
CCOC(=O)CC(SP(=S)(OC)OC)C(=O)OCC (stereo unspecified),–,inactive
